A structure can be active in one record and inactive in another. The source made the active and inactive calls. The calls were made as follows: active = hit-call score of the fitted dose curve at least 0.9, where 1 is the maximum; inactive = score below 0.9.
Test system: not listed separately
Assay: ATG_NFI_CIS: Attagene CIS-FACTORIAL HepG2 Assay for human Nuclear Factor I (NFI) (AID 2282989)
Settings: HepG2 cis-regulatory reporter, NFI response element transcription; actives raise or lower the signal
Outline: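 Reporter transcription driven by endogenous transcription factors in HepG2 cells; 24 h treatment. Quantitation by labelled RT-PCR fragments on capillary electrophoresis, gain- or loss-of-signal relative to DMSO.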

SMILES	outcome	AC50
CCCCCCCC(=O)OC	inactive	–
CN(C)CCCN(C)CCCN(C)C	inactive	–
CCCCC(CC)COP(=O)(OCC(CC)CCCC)OCC(CC)CCCC (stereo not given)	inactive	–
CCC(C)N(C)C(=O)c1cc2ccccc2c(-c2ccccc2Cl)n1 (stereo not given)	inactive	–
O=C(O)c1cccnc1	inactive	–
CN(C)CCCN1c2ccccc2Sc2ccc(Cl)cc21	inactive	–
CCCCCCCCCCCCCCCCO	inactive	–
CCOCCOCCO	inactive	–
C=CCc1ccc(OC)c(OC)c1	inactive	–
CC1(C)C(=O)NC(=O)N1CO	inactive	–
COC(=O)CCCC(=O)OC	inactive	–
CCCCC(CC)CO (stereo not given)	inactive	–
CO[C@@H]1COCC[C@@H]1N[C@@H]1CC[C@@](C(=O)N2CCc3ncc(C(F)(F)F)cc3C2)(C(C)C)C1	inactive	–
CC(=O)OC1CC(C)OC(C)O1 (stereo not given)	inactive	–
N[C@@H](Cc1c[nH]c2ccccc12)C(=O)O	inactive	–
Cc1ccc(C(C)(C)C)c(O)c1	–	141 µM (active)
c1ccc2occc2c1	inactive	–
Cc1occc(=O)c1O	inactive	–
CN(C)C(=O)NC1(c2ccccc2)CCN(CCC[C@]2(c3ccc(Cl)c(Cl)c3)CCCN(C(=O)c3ccccc3)C2)CC1	–	3.32 µM (active)
CC(=O)S[C@H](C(=O)N[C@H]1Cc2ccccc2[C@H]2CCC[C@@H](C(=O)O)N2C1=O)C(C)C	inactive	–
COC(=O)CCC(=O)OC	inactive	–
CCCCCCC(C=O)=Cc1ccccc1	inactive	60 µM (active)
NC=O	inactive	–
CCCCOC(=O)CCCCC(=O)OCCCC	inactive	–
CC(=O)O[C@]1(C(C)=O)CC[C@H]2[C@@H]3C=C(Cl)C4=CC(=O)[C@@H]5C[C@@H]5[C@]4(C)[C@H]3CC[C@@]21C	inactive	–
Nc1nc(Cl)nc2c1ncn2[C@H]1C[C@H](O)[C@@H](CO)O1	inactive	–
Oc1ccc(O)cc1	inactive	–
CCN(CC)CCOc1ccc(C(=C(Cl)c2ccccc2)c2ccccc2)cc1	inactive	14.8 µM (active)
O=C1CCCCC1	inactive	–

Biological target: Myc proto-oncogene protein (Homo sapiens) (UniProt P01106)
Sequence (P01106 whole entry, looked up): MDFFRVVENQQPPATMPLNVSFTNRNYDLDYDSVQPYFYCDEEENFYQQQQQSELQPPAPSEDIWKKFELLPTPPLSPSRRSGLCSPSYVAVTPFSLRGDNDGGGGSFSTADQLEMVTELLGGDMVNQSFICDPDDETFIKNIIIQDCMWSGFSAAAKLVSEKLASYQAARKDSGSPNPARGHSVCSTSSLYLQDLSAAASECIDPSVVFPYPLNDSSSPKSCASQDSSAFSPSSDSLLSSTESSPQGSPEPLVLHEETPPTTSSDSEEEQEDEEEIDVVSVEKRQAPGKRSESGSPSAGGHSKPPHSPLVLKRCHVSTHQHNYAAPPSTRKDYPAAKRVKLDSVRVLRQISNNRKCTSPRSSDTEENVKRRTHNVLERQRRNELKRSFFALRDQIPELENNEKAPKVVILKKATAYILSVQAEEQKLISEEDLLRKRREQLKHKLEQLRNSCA
Assay: ATG_Myc_CIS: Attagene CIS-FACTORIAL HepG2 Assay for human Myelocytomatosis (Myc) Proto-Oncogene Transcription Factor (AID 2282990)
Settings: HepG2, Attagene cis-reporter transcription factor activity; actives raise or lower the signal
Outline: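 Read-out: fluorescent reporter mRNA fragments resolved by capillary electrophoresis after RT-PCR. Human HepG2 liver cells carried transfected cis-element reporter units and were dosed for 24 h. Gain or loss of signal fitted relative to DMSO baseline.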

SMILES	outcome	AC50
CCCCCCCC(=O)OC	inactive	–
CN(C)CCCN(C)CCCN(C)C	inactive	–
CCCCC(CC)COP(=O)(OCC(CC)CCCC)OCC(CC)CCCC (stereo not given)	inactive	–
CCC(C)N(C)C(=O)c1cc2ccccc2c(-c2ccccc2Cl)n1 (stereo not given)	inactive	–
O=C(O)c1cccnc1	inactive	–
CN(C)CCCN1c2ccccc2Sc2ccc(Cl)cc21	inactive	–
CCCCCCCCCCCCCCCCO	inactive	–
CCOCCOCCO	inactive	–
C=CCc1ccc(OC)c(OC)c1	inactive	–
CC1(C)C(=O)NC(=O)N1CO	inactive	–
COC(=O)CCCC(=O)OC	inactive	–
CCCCC(CC)CO (stereo not given)	inactive	–
CO[C@@H]1COCC[C@@H]1N[C@@H]1CC[C@@](C(=O)N2CCc3ncc(C(F)(F)F)cc3C2)(C(C)C)C1	inactive	–
CC(=O)OC1CC(C)OC(C)O1 (stereo not given)	inactive	–
N[C@@H](Cc1c[nH]c2ccccc12)C(=O)O	inactive	–
Cc1ccc(C(C)(C)C)c(O)c1	–	100 µM (active)
c1ccc2occc2c1	inactive	–
Cc1occc(=O)c1O	inactive	–
CN(C)C(=O)NC1(c2ccccc2)CCN(CCC[C@]2(c3ccc(Cl)c(Cl)c3)CCCN(C(=O)c3ccccc3)C2)CC1	–	5.05 µM (active)
CC(=O)S[C@H](C(=O)N[C@H]1Cc2ccccc2[C@H]2CCC[C@@H](C(=O)O)N2C1=O)C(C)C	inactive	–
COC(=O)CCC(=O)OC	inactive	–
CCCCCCC(C=O)=Cc1ccccc1	inactive	–
NC=O	inactive	–
CCCCOC(=O)CCCCC(=O)OCCCC	inactive	–
CC(=O)O[C@]1(C(C)=O)CC[C@H]2[C@@H]3C=C(Cl)C4=CC(=O)[C@@H]5C[C@@H]5[C@]4(C)[C@H]3CC[C@@]21C	inactive	164 µM (active)
Nc1nc(Cl)nc2c1ncn2[C@H]1C[C@H](O)[C@@H](CO)O1	inactive	–
Oc1ccc(O)cc1	inactive	–
CCN(CC)CCOc1ccc(C(=C(Cl)c2ccccc2)c2ccccc2)cc1	inactive	–
O=C1CCCCC1	inactive	–

Test system: not listed separately
Assay: ATG_NF_kB_CIS: Attagene CIS-FACTORIAL HepG2 Assay for human Nuclear Factor Kappa B (NF-kB) (AID 2282991)
Settings: HepG2 Attagene cis-factorial NF-kB reporter mRNA; actives raise or lower the signal
Outline: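 HepG2 cells transiently transfected with multiplexed cis-element reporter units measuring endogenous transcription factor activity; reporter mRNA read 24 h after dosing by RT-PCR, fluorescent labelling, HpaI digestion and capillary electrophoresis. Bidirectional fit against DMSO baseline.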

SMILES	outcome	AC50
CCCCCCCC(=O)OC	inactive	–
CN(C)CCCN(C)CCCN(C)C	inactive	–
CCCCC(CC)COP(=O)(OCC(CC)CCCC)OCC(CC)CCCC (stereo not given)	inactive	–
CCC(C)N(C)C(=O)c1cc2ccccc2c(-c2ccccc2Cl)n1 (stereo not given)	inactive	–
O=C(O)c1cccnc1	inactive	–
CN(C)CCCN1c2ccccc2Sc2ccc(Cl)cc21	inactive	–
CCCCCCCCCCCCCCCCO	inactive	–
CCOCCOCCO	inactive	–
C=CCc1ccc(OC)c(OC)c1	inactive	–
CC1(C)C(=O)NC(=O)N1CO	inactive	–
COC(=O)CCCC(=O)OC	inactive	–
CCCCC(CC)CO (stereo not given)	inactive	–
CO[C@@H]1COCC[C@@H]1N[C@@H]1CC[C@@](C(=O)N2CCc3ncc(C(F)(F)F)cc3C2)(C(C)C)C1	inactive	–
CC(=O)OC1CC(C)OC(C)O1 (stereo not given)	inactive	–
N[C@@H](Cc1c[nH]c2ccccc12)C(=O)O	inactive	–
Cc1ccc(C(C)(C)C)c(O)c1	–	164 µM (active)
c1ccc2occc2c1	inactive	–
Cc1occc(=O)c1O	inactive	–
CN(C)C(=O)NC1(c2ccccc2)CCN(CCC[C@]2(c3ccc(Cl)c(Cl)c3)CCCN(C(=O)c3ccccc3)C2)CC1	–	2.84 µM (active)
CC(=O)S[C@H](C(=O)N[C@H]1Cc2ccccc2[C@H]2CCC[C@@H](C(=O)O)N2C1=O)C(C)C	inactive	–
COC(=O)CCC(=O)OC	inactive	–
CCCCCCC(C=O)=Cc1ccccc1	inactive	–
NC=O	inactive	–
CCCCOC(=O)CCCCC(=O)OCCCC	inactive	–
CC(=O)O[C@]1(C(C)=O)CC[C@H]2[C@@H]3C=C(Cl)C4=CC(=O)[C@@H]5C[C@@H]5[C@]4(C)[C@H]3CC[C@@]21C	inactive	–
Nc1nc(Cl)nc2c1ncn2[C@H]1C[C@H](O)[C@@H](CO)O1	–	16.9 µM (active)
Oc1ccc(O)cc1	inactive	–
CCN(CC)CCOc1ccc(C(=C(Cl)c2ccccc2)c2ccccc2)cc1	inactive	–
O=C1CCCCC1	inactive	–
